# Bioassay records: PubChem BioAssay, National Center for Advancing Translational Sciences (NCATS)
# Shiga inhibitor: inhibitors of Shiga toxin in Vero cells; Vero cells, Shiga toxin protein synthesis inhibition reporter; inhibition, % at 38.7 µM; 9.2% of 290,000 active; in the data active means inhibition mostly above about 28%, no sharp cut-off; inactive means mostly below about 43%; further: 0% is about no effect
# Pf growth 96h: inhibits malaria parasite growth, 96 h. P. falciparum luciferase reporter growth, 96 h. Potency, µM (doses to about 28.7 µM), without a hit: top-dose activity change, negative = inhibition, usual class: inhibitors. 6.9% of 320,000 active; further: potency means the concentration at half of the fitted maximal effect; on the % scale 0 is the no-effect control and ±100 the full control effect
#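 Two-generation exposure (96 h) targets delayed-death phenotype. Reporter parasites carrying integrated firefly luciferase, in red cells at 2% hematocrit and 0.05% parasitemia final, kept at 37 C, 5% CO2; luminescence loss indicates inhibition.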
# LmPK inh: blocks Leishmania mexicana pyruvate kinase activity; Q27686; purified LmPK, Kinase-Glo ATP luminescence, 1 h; Potency, µM (top dose mostly 57.5 µM), for inactives: at the highest dose activity change, negative = inhibition, usual class: inhibitors; 0.37% of 290,000 active; AID 1721; further: potency means the concentration at half of the fitted maximal effect; on the % scale 0 is the no-effect control and ±100 the full control effect
# Target sequence (Q27686 whole entry, looked up): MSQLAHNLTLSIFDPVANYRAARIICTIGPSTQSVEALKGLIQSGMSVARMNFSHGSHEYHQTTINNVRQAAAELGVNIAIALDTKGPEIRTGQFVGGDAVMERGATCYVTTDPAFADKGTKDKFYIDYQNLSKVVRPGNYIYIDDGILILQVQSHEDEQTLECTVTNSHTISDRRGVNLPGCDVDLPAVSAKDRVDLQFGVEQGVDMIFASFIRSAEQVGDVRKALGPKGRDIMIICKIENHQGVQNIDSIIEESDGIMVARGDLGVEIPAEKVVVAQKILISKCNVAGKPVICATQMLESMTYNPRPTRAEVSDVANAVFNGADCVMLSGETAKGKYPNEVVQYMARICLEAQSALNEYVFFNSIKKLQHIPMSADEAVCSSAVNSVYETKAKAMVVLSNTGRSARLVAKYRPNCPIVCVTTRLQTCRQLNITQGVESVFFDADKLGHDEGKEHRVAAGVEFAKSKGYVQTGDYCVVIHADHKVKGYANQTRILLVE
#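 Screened at intermediate enzyme activity to detect both inhibitors and activators: LmPK at 0.1 nM, with a 0.5 nM enzyme column as activation reference. PEP 0.5 mM, ADP 0.1 mM; ATP detected by luminescence after 1 h.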
# CHX counter: affects cycloheximide protein synthesis inhibition readout, counter-screen; AID 2314; cell reporter, cycloheximide protein synthesis inhibition counterscreen; 12% of 300,000 active; max response, %; in the data active means max response mostly above about 13%, no sharp cut-off; inactive means mostly below about 14%; further: read at 38.3 µM for the half of the compounds with a filed dose; 0% is about no effect
# Pf growth 48h: P. falciparum growth inhibition at 48 hours (one generation); P. falciparum luciferase growth in erythrocytes, 48 h; Potency, µM (top dose mostly 28.7 µM), for inactives: top-dose activity change, negative = inhibition, usual class: inhibitors; 5.9% of 310,000 active; further: potency means the concentration at half of the fitted maximal effect; on the % scale 0 is the no-effect control and ±100 the full control effect
#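 Erythrocytes infected with P. falciparum carrying an integrated firefly luciferase reporter (2% hematocrit, 0.1% parasitemia final) were exposed to compounds in RPMI 1640 with 0.5% Albumax at 37 C, 5% CO2. Growth inhibition was scored as reduced luminescence.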
# Active calls of the source: *; i = inactive; ? = inconclusive; nt = no result shown; + = active, no number; ! = not confirmed by another sample; [ ] = dose if it differs, or a comment. An excerpt weighted towards active compounds, which were near 22% of everything screened. Unless noted, the call rests on the fitted dose curve; in most records, active means well fitted inhibition curve with a large enough effect; inconclusive means small, poorly fitted or top-dose-only effect, or another doubt; inactive means no such curve, though single readings can be large or run the other way.
SMILES,Shiga inhibitor,Pf growth 96h,LmPK inh,CHX counter,Pf growth 48h
Cc1ccc(C)c(NC(=O)c2ccccc2C(=O)c2ccccc2)c1,13.4,0.0%,0.2%,6.4,?
CC1CCCN(C(=O)COc2ccc(Nc3ccccc3)cc2)C1 (stereo not given),34.6,-0.5%,-4.5%,8.0,2.7%
NS(=O)(=O)c1ccc(S(=O)(=O)N(Cc2ccccc2F)CC2CCCO2)cc1 (stereo not given),-11.2,13.1µM*,-0.5%,-3.8,?
CCc1cccc(NC(=O)CCCCCC2NC(=O)NC2C)c1 (stereo not given),-6.0,?,9.3%,-2.5,-5.2%
CC1CCCCN1C(=O)COc1ccccc1F (stereo not given),4.8,-2.6%,1.6%,-3.8,30.1%
CC1CCCCN1C(=O)COC(=O)c1ccc2ccccc2n1 (stereo not given),nt,-21.7%,nt,nt,-14.0%
O=C1CC(NS(=O)(=O)c2ccc([N+](=O)[O-])cc2)CN1c1cccc(F)c1 (stereo not given),nt,6.2%,nt,nt,?
CC(C)(C)n1ncc2c(=O)n(CC(=O)NCc3ccco3)cnc21,67.0*,12.5%,0.9%,45.9*,291.5%
O=C(CS(=O)(=O)c1ccccc1)N1CCc2ccccc21,73.9*,0.828µM*,-29.3%,39.8*,54.2%
CC(C)OC(=O)CSc1nc2ccccc2s1,63.6*,?,-14.7%,48.9*,25.8%
Cc1ccc(CNC(=O)/C(C#N)=C/c2ccc(C)s2)cc1,7.2,2.5%,6.2%,-1.6,37.1%
NC(=S)NN=C1c2ccccc2-c2ccccc21,-2.8,27.7%,-9.5%,0.9,?
CCN(CC(=O)NC(C)(C)C)C(=O)c1ccccc1SCC(=O)NC1CCCCCCC1,-6.5,?,-1.1%,-2.7,10.4µM*
c1ccc(-c2cc3n(c2)CCc2ccccc2-3)cc1,49.2*,-8.6%,-7.9%,14.9*,?
CC1(C(=O)NNC(=O)c2ccc(=O)oc2)CC1Br (stereo not given),23.8,79.0%,9.5%,13.1*,64.8%
CCOc1ccc(CCNC(=O)COC(=O)c2c(C)nn(-c3ccccc3)c2C)cc1OCC,10.1,?,3.7%,-2.3,?
COc1cc(-c2nnc(SCC(=O)N3CCOCC3)o2)cc(OC)c1OC,15.6,?,1.2%,-1.8,16.6%
COc1ccc(CCNC(=O)COc2nsnc2N2CCOCC2)cc1OC,-6.0,?,4.0%,-2.2,1.85µM*
Cc1cccc(NC(=O)c2ccc3c(c2)OCCO3)c1C,109.1*,-8.7%,-10.5%,47.0*,109.7%
Cc1csc(NC(=O)Cc2c[nH]c3ccccc23)n1,72.0*,77.1%,-2.5%,26.9,49.6%
N/C(=N\OC(=O)Oc1ccccc1)c1ccc(Br)cc1,-21.6,37.4%,-11.9%,-4.0,nt
CCOc1ccc(C(=O)NCc2ccc3c(c2)OCO3)cc1OCC,nt,-10.7%,3.9%,-8.0,15.2%
Cc1ccc(-c2cc(C(=O)Nc3ccc(S(=O)(=O)Nc4onc(C)c4C)cc3)[nH]n2)c(O)c1,1.8,5.3%,-0.2%,-1.3,6.2%
CC(=O)Cn1c(CN2CCCC2)nc2ccccc2c1=O,-3.8,35.0%,3.4%,9.2,9.7%
CCOC(=O)C1CCN(C(=O)CN(c2cc(OC)ccc2OC)S(=O)(=O)c2ccccc2)CC1,-14.7,?,5.5%,-1.4,13.1µM*
SMILES,Shiga inhibitor,Pf growth 96h,LmPK inh,CHX counter,Pf growth 48h
Cc1nn(C)c2nc(NNC(=O)Nc3cc(Cl)nc(Cl)c3)cc(C(C)C)c12,13.8,nt,nt,4.0,nt
CC(C)c1ccc(NC(=O)COC(=O)C2=COCCO2)cc1,74.1,nt,4.5%,32.7*,26.4%
COc1ccc(C(=O)Nn2cnc3scc(-c4cccs4)c3c2=O)c(O)c1,116.3*,-27.4%,-4.9%,30.8*,137.0%
COc1ccc(NS(=O)(=O)c2cc(N/C(=N\S(=O)(=O)c3ccccc3)c3ccc(F)cc3)ccc2Cl)cc1,14.5,10.4µM*,2.9%,-2.6,?
O=C(CCc1nc2ccccc2[nH]c1=O)OCc1ccc(S(=O)(=O)N2CCOCC2)cc1,-2.7,-41.8%,-2.4%,-3.1,?
N#C/C(=N\O)c1nc2ccccc2[nH]1,19.0,-0.5%,-3.0%,-2.3,6.8%
C=CCOc1ccc(C2C(C(=O)c3ccco3)=C(O)C(=O)N2Cc2cccnc2)cc1 (stereo not given),+,nt,-2.5%,17.6,-11.0%
Cc1ccc(-c2csc(NC(=O)c3ccc([N+](=O)[O-])o3)n2)cc1,19.3,2.62µM*,-4.7%,11.7,13.1µM*
Cc1ccc(NC(=O)c2cc(-c3ccc(C)c(C)c3O)n[nH]2)cc1C,5.8,?,6.9%,0.3,?
O=C1C2CCC(C2)[C@@H]2CCCCN12 (stereo not given in full),i,nt,nt,7.5,nt
COc1ccc(CC(=O)NCc2ccc3c(c2)OCO3)cc1,-5.8,0.3%,2.3%,1.3,nt
CC(=O)c1c(C)n(-c2cccc(Cl)c2)c2ccc(O)cc12,2.5,2.62µM*,-1.2%,-0.7,-15.6%
COc1ccc(S(=O)(=O)N2CCC(C(=O)NCc3cccnc3)CC2)cc1OC,-10.1,244.2%,-3.1%,1.6,-23.1%
Cc1ccccc1C1C(C#N)=C2NC(=O)c3c(sc4c3CCCCC4)N2C2=C1C(=O)CC(C)(C)C2 (stereo not given),-7.0,-0.3%,0.2%,-2.7,?
COc1ccc(/C(C#N)=C/c2cccnc2)cc1,70.6*,68.3%,-5.7%,44.9*,77.4%
O=C(Nc1ccc(Cl)cc1C(=O)Nc1ccccn1)c1ccco1,12.3,1.9%,-7.4%,2.1,0.1%
Cc1ccc(-c2ccc(SCC(=O)N3CCc4ccccc43)nn2)cc1,-10.8,-22.0%,3.3%,-7.4,18.8%
COc1cc(SC)ccc1C(=O)Nc1ccccn1,45.7,394.7%,-16.0%,33.9*,190.1%
COc1cc(Cl)c(C)cc1Nc1ncccn1,3.8,31.4%,-5.2%,-2.1,8.1%
O=C(NC1CCCCCC1)C(=S)NCc1ccccc1,61.9*,?,3.7%,39.5*,20.9%
O=[N+]([O-])c1cc(CN2CCN(c3cccc(C(F)(F)F)c3)CC2)c2cccnc2c1O,-11.5,?,1.6%[11.5 µM],-6.9,0.828µM*
O=C(COc1ccccc1Cl)Nc1ccc(NC(=O)c2ccco2)cc1,-4.3,6.4%,0.3%,-3.0,-26.0%
Cc1cccc(OCC(=O)Nc2nnc(S(=O)(=O)N3CCCCCC3)s2)c1,-4.8,11.7µM*,1.5%,0.7,32.8%
Cc1cccc(NC(=O)C2C3CCC4C(CCC32)C4(Cl)Cl)c1 (stereo not given),2.1,47.2%,3.8%,-2.9,?
Cc1cc(C(=O)N2CCCC(Nc3ccc(F)cc3)C2)c(C)o1 (stereo not given),19.8,-24.0%,9.9%,1.6,-8.8%
O=C(CN1C(=O)NC(c2ccccc2)(c2ccccc2)C1=O)N1CCN(c2ccccc2F)CC1,nt,?,nt,nt,13.1µM*
